Tgondii IFNg: blocks Toxoplasma gondii growth in the presence of IFN-gamma. Toxoplasma gondii growth in IFN-gamma-treated host cells; stronger effect = lower value. activity change, negative = inhibition, % (no concentration beside the values). actives 3.8% (n = 69,000). AID 1259416; in the data active = activity change below about -70%, passing the limit was not always enough;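 note: host cells are HeLa cells infected with Toxoplasma gondii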
Numbers without * were called inactive. The full list was thinned out, with hits kept by preference.

What do the screens show for `c1ccc(CNc2ncnc3ccccc23)cc1`?
Tgondii IFNg: -15

How did Cc1cccnc1CC(C)Nc1ncc(C)c(N(C)C)n1 (configuration not stated) do in these assays?
Tgondii IFNg: -37

How did O=C(Cc1cccc(F)c1)N1CCC2(CC1)Nc1cc(F)ccc1-n1cccc12 do in these assays?
Tgondii IFNg: 61

How did O=C(Nc1ccc(Sc2cccs2)cc1)c1ccc(Cl)cc1 do in these assays?
Tgondii IFNg: -62

What do the screens show for `COc1cccc(C2CCN2S(=O)(=O)NCc2ccccc2)c1` (configuration not stated)?
Tgondii IFNg: 0

What do the screens show for `CN1CCC2(C=C(C(=O)NC3CC3)c3ccccc32)CC1`?
Tgondii IFNg: -3

How did O=C(Cc1cccnc1)N1CC(=O)N2[C@H](C1)[C@H](c1ccc(C3=CCCCC3)cc1)[C@@H]2CO do in these assays?
Tgondii IFNg: 8

Results for COc1ccc(CNC(=O)Cn2ncc3c(N4CCCCC4)ncnc32)cc1OC ?
Tgondii IFNg: 170

Results for CCCNC(=O)N(C)C[C@@H]1Oc2cc(C#C[C@@H](C)O)ccc2S(=O)(=O)N([C@H](C)CO)C[C@@H]1C ?
Tgondii IFNg: 51

Results for COc1ccc(C2CC(c3ccc(OC)cc3)n3ncnc3N2C(C)=O)cc1 (configuration not stated) ?
Tgondii IFNg: 23

What do the screens show for `O=C(COc1ccc(Br)cc1)Nc1cncc(-c2nc3ccccc3o2)c1`?
Tgondii IFNg: 0

What do the screens show for `Cc1cnn(Cc2nc(-c3ccc(NC(=O)c4cccc(Cl)c4)cc3)oc2C)c1`?
Tgondii IFNg: 53

Results for CC(C)NC(=O)N1Cc2nccn2CC(COc2cccnc2)C1 (configuration not stated) ?
Tgondii IFNg: 9

Results for O=C(c1cc2cccnc2n(Cc2ccc(F)cc2)c1=O)N1CCCC1 ?
Tgondii IFNg: 50

How did CNC(=O)[C@@H]1CC2CN(S(=O)(=O)c3ccccc3)CC2N1C(C)=O (some centres not stated) do in these assays?
Tgondii IFNg: 31

Results for Nc1cc2ncnc(Nc3cccc(Br)c3)c2cc1N ?
Tgondii IFNg: 11

Results for Cc1noc(C)c1NC(=O)Nc1ccc2c(c1)C(=O)N([C@@H](C)CO)C[C@H](C)[C@H](CN(C)S(=O)(=O)c1cccs1)OCCCC[C@H](C)O2 ?
Tgondii IFNg: 312

How did CC(C)c1nccn1Cc1cc(C(=O)N(C)CCC2(O)CCCC2)n[nH]1 do in these assays?
Tgondii IFNg: 9

What do the screens show for `C=CC(=O)Nc1cccc(Sc2nc(Nc3ccc(N4CCN(C)CC4)cc3)ncc2Cl)c1`?
Tgondii IFNg: -82*

What do the screens show for `Cc1nn(C)c(C)c1CNC(=O)Nc1csc2ccccc12`?
Tgondii IFNg: -64

How did CCN(CC)c1ncnc2c1cnn2CC(=O)NCc1cccc(Cl)c1 do in these assays?
Tgondii IFNg: 27

How did Cc1cccc(-c2ncc(CN3CCCC(Cn4ccnc4C)C3)cn2)c1 (configuration not stated) do in these assays?
Tgondii IFNg: -6

Results for CCCCC1CCC(C(=O)Nc2cc(C)nn2-c2ncnc3c2cnn3-c2ccc(C)cc2C)CC1 (configuration not stated) ?
Tgondii IFNg: 21

How did Cn1cc(N2CC3(CCN(S(C)(=O)=O)C3)CC2=O)cn1 (configuration not stated) do in these assays?
Tgondii IFNg: 12

Results for Cc1cc(Cl)ccc1NC(=O)COCC(=O)O ?
Tgondii IFNg: 113

How did Cc1ccc(C(=O)N2CCOCC3(CCC(CN4CCCC4)O3)C2)cn1 (configuration not stated) do in these assays?
Tgondii IFNg: 28

What do the screens show for `CCC(C(=O)Nc1ccc(NC(=O)c2ccc(C)o2)cc1)n1cccc1` (configuration not stated)?
Tgondii IFNg: -11

How did FC(F)(F)c1cccc(NC(=S)Nc2csc(C(F)(F)F)c2-c2ccccc2)c1 do in these assays?
Tgondii IFNg: -97*

Results for CC(C)NC(=O)N1CCCC2(CC(Nc3nccs3)CO2)C1 (configuration not stated) ?
Tgondii IFNg: -1

Results for COc1ccccc1NC(=O)c1ccc2nsnc2c1 ?
Tgondii IFNg: 70

How did Cc1ccc(-c2coc(-c3ccc(NC(=O)Nc4ccc(F)cc4F)cc3)n2)c(C)c1 do in these assays?
Tgondii IFNg: 3

What do the screens show for `CCCCC(=O)N1CCC2(CC1)Nc1ccc(Cl)cc1-n1cccc12`?
Tgondii IFNg: -108*

How did CN(C(=O)c1ncn2c1CN(CC1CC1)S(=O)(=O)c1ccccc1-2)c1ccccc1 do in these assays?
Tgondii IFNg: -105*

How did COc1ccc2c(c1)NC1(CCN(C(=O)COc3cccc(C)c3)CC1)c1cccn1-2 do in these assays?
Tgondii IFNg: -129*

How did CC1=C(C(=O)NCc2cccnc2)C2(CCN(S(C)(=O)=O)CC2)OC1=O do in these assays?
Tgondii IFNg: 0

What do the screens show for `Cn1ccnc1C(=O)NCc1cnc2n1CCNCC2`?
Tgondii IFNg: -19

What do the screens show for `O=C1CCCN1Cc1nnc2n1CCCN(c1ncc(F)cn1)C2`?
Tgondii IFNg: -2

Results for COc1ccc(S(=O)(=O)Nc2ccc3c(c2)CC(=O)N([C@@H](C)CO)C[C@H](C)[C@H](CN(C)Cc2ccc(C(=O)Nc4ccccc4N)cc2)O3)cc1 ?
Tgondii IFNg: -13

What do the screens show for `Cc1oc(-c2ccc(NC(=O)c3ccc(F)cc3)cc2)nc1Cn1cccn1`?
Tgondii IFNg: 23

What do the screens show for `CC(C)NC(=O)Nc1ccc2c(c1)C(=O)N([C@@H](C)CO)C[C@@H](C)[C@@H](CN(C)C(=O)C1CCCCC1)OCCCC[C@H](C)O2`?
Tgondii IFNg: 307

Results for COc1ccccc1-c1ccc2c(c1)[C@@H]1[C@@H](CCN1S(=O)(=O)c1ccc(C)cc1)[C@H](CO)N2 ?
Tgondii IFNg: -78*

What do the screens show for `CNc1nc(C2CCN(C(=O)c3c(C(C)C)noc3C)CC2)nc2c1CN(C(C)=O)CC2`?
Tgondii IFNg: 15

How did Cc1ccc(C)c(NC(=O)CN2CCC3(CC2)N=C(c2cccc(F)c2)C(=O)N3)c1 do in these assays?
Tgondii IFNg: 60

Results for Cc1ccsc1CNc1ccc(C(=O)N2CCCC(Cn3ccnc3C)C2)cc1 (configuration not stated) ?
Tgondii IFNg: -29

How did Cc1ccc(S(=O)(=O)N2CCC(c3nc(C(=O)N4CCCC4)c(C)o3)CC2)cc1 do in these assays?
Tgondii IFNg: -57

How did O=C(CN1CCCC1)N1CCc2ccccc21 do in these assays?
Tgondii IFNg: -30

Results for O=c1[nH]c2cc3c(cc2cc1CNc1ccc(N2CCCCC2)cc1)CCC3 ?
Tgondii IFNg: -99*

Results for Cc1nc(-c2ccc(Cl)cc2)sc1-c1ccnc(SCc2ccccc2)n1 ?
Tgondii IFNg: -62

Results for O=C(c1ccc(F)cc1Cl)N1CCC(c2ccncc2)CC1 ?
Tgondii IFNg: -44

Results for Cc1nc(CCNC(=O)CC2COCCN2)sc1C (configuration not stated) ?
Tgondii IFNg: 1

How did CN(Cc1nccn1C)c1ccc(-c2nccn2C)nn1 do in these assays?
Tgondii IFNg: -3

What do the screens show for `Cc1ccc(NC(=O)CN2C(=O)CCc3cc(S(=O)(=O)N4CCC(C)CC4)ccc32)cc1`?
Tgondii IFNg: 19

What do the screens show for `CCOc1cccc(C2c3[nH]c4ccccc4c3CCN2C(=O)c2ccc(C)cc2)c1` (configuration not stated)?
Tgondii IFNg: -122*

How did O=C1CCCc2c1c1ccccc1n2Cc1ccccc1 do in these assays?
Tgondii IFNg: -47

From PubChem BioAssay
